# Assay results from the supplement of paper PMC6555819.
# What was measured:
# Assay in all cases: PBM binding z-score (relative to random genomic background probes); higher = stronger binding; sequences stand for … in GC…GCGATTGACAGCGTAGAATGAAGG
# [1] = tested on: FXR:RXRa (NR concentration 270 nM, RXRa partner concentration 90 nM)
# Summary of the method: (§1)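 The probes on custom Agilent 4×180K protein-binding microarrays were double-stranded, with 34-nt variable regions bearing direct-repeat seeds, single-nucleotide variants, half-site ablations and random human genomic background sequences. Incubation lasted 1 h with ligand-free nuclear receptor dimers in PBS pH 7.4, 2% milk, 0.02% Triton X-100, 1 mM DTT, 0.2 mg/mL BSA and 0.4 mg/ml salmon testes DNA. Antibodies against each partner (one per run) detected bound dimers, and fluorescence scans were regression-normalized. Binding z-scores take the random background probes as reference.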
# [2] = tested on: LXRa:RXRa (NR concentration 270 nM, RXRa partner concentration 90 nM)
# Summary of the method: as §1
# [3] = tested on: LXRa homodimer (NR concentration 270 nM)
# Summary of the method: as §1
# [4] = tested on: LXRb:RXRa (NR concentration 270 nM, RXRa partner concentration 90 nM)
# Summary of the method: as §1
# [5] = tested on: LXRb homodimer (NR concentration 270 nM)
# Summary of the method: as §1
# [6] = tested on: PPARa:RXRa (NR concentration 270 nM, RXRa partner concentration 90 nM)
# Summary of the method: as §1
# [7] = tested on: PPARg:RXRa (NR concentration 180 nM, RXRa partner concentration 90 nM)
# Summary of the method: as §1
# [8] = tested on: PPARg:RXRa 270nM:90nM, anti-RXR (NR concentration 270 nM, RXRa partner concentration 90 nM)
# Summary of the method: as §1
# [9] = tested on: PPARg:RXRa 30nM:10nM, anti-RXR (NR concentration 30 nM, RXRa partner concentration 10 nM)
# Summary of the method: as §1
# [10] = tested on: PPARg:RXRa 90nM:30nM, anti-RXR (NR concentration 90 nM, RXRa partner concentration 30 nM)
# Summary of the method: as §1
# [11] = tested on: PPARg:RXRa DBDmut IVT, anti-RXR (DBD mutation: RXRa K156A/R161A, NR concentration 270 nM, RXRa partner concentration 90 nM)
# Summary of the method: as §1
# [12] = tested on: PPARg:RXRa IVT, anti-PPARg (NR concentration 270 nM, RXRa partner concentration 90 nM)
# Summary of the method: as §1
# [13] = tested on: PPARg DBDmut:RXRa IVT, anti-PPARg (DBD mutation: PPARg1 K132A/R137A, NR concentration 270 nM, RXRa partner concentration 90 nM)
# Summary of the method: as §1
# [14] = tested on: PPARg DBDmut IVT, anti-PPARg (DBD mutation: PPARg1 K132A/R137A, NR concentration 270 nM)
# Summary of the method: as §1
# [15] = tested on: PPARg homodimer (NR concentration 180 nM)
# Summary of the method: as §1
# [16] = tested on: PXR:RXRa (NR concentration 270 nM, RXRa partner concentration 90 nM)
# Summary of the method: as §1
# [17] = tested on: PXR homodimer (NR concentration 270 nM)
# Summary of the method: as §1
# [18] = tested on: RARa:RXR (NR concentration 270 nM, RXRa partner concentration 90 nM)
# Summary of the method: as §1
# [19] = tested on: RARa homodimer (NR concentration 270 nM)
# Summary of the method: as §1
# [20] = tested on: RARb:RXRa (NR concentration 270 nM, RXRa partner concentration 90 nM)
# Summary of the method: as §1
Sequence,PBM binding z-score [1],PBM binding z-score [2],PBM binding z-score [3],PBM binding z-score [4],PBM binding z-score [5],PBM binding z-score [6],PBM binding z-score [7],PBM binding z-score [8],PBM binding z-score [9],PBM binding z-score [10],PBM binding z-score [11],PBM binding z-score [12],PBM binding z-score [13],PBM binding z-score [14],PBM binding z-score [15],PBM binding z-score [16],PBM binding z-score [17],PBM binding z-score [18],PBM binding z-score [19],PBM binding z-score [20]
GCATATACGTAATACAAGGTGAAAGTCCGATTGT,0.409,0.28,0.383,0.441,0.0307,0.855,0.906,0.499,0.287,0.554,-0.0308,0.718,0.51,1.15,0.296,0.381,0.191,0.815,0.672,0.666
GCTAGTTGGTCAGTAAAAGGTTACACACCGGTCG,0.754,1.32,0.582,1.27,-0.0752,1.85,0.972,2.31,0.546,1.46,0.66,1.05,-0.658,-0.197,1.27,1.42,0.164,1.98,0.524,2
GGAAAGAGGGCAAGTTGATAGCAGAGTTTGATGG,1.6,1.58,0.345,1.25,0.718,2.15,1.14,1.59,0.606,1.04,3.57,2.18,0.748,-0.108,1.67,1.29,1.23,0.849,1.34,2.93
TATCCTAGGTCATTGGGCCAGTATAGTACGCATC,4.8,6.02,5.49,3.44,2.48,4.44,5.45,4.94,2.33,4.11,4.13,5.49,1.68,3.21,2.35,2.21,0.746,2.96,0.931,3.98
CGTCAAAGCTCAAGGTAACGTAACAGAAAGCAGC,-0.214,-0.485,-0.372,-0.335,-0.863,-0.0672,0.521,-0.193,0.0179,0.133,0.0198,-0.221,-1.47,-0.249,-0.421,-0.257,-0.303,0.0827,-0.0827,-0.0501
AAAATGAGGTTACCAAAGATCAGGGAAACGCTTG,2.21,6.37,-0.0548,3.4,-0.136,3.71,3.49,3.24,1.2,2.53,4.97,4.33,2.73,0.928,0.63,1.71,0.241,2.47,-0.123,2.31
TCATATAGGTAAATGATAGGTGAAAGTCCGATCT,1.32,1.17,0.558,1.22,0.404,1.74,1.51,2.71,3.76,3.23,3.92,2.51,1.28,1.62,1.19,0.828,0.487,1.49,1.16,0.612
AGTCAAAGTTCACTAGGTCACGTAAGATTCAGCT,6.19,6.11,5.68,4.32,1.45,6.04,9.33,7.67,4.81,7.31,5.56,6.73,1.41,1.03,4.02,5.52,3.91,5.75,1.46,5.27
TCTTGTAGAGCAAAGGTTAAGAAAGCCGAAGCCT,0.884,1.23,-0.186,1.4,-0.852,4.91,8.91,8.58,8.43,8.68,2.94,4.15,0.281,-0.0845,0.283,1.49,-0.688,2.16,-0.59,1.62
CGTCCACGGTCAGCAGGTCAGTGAAAGCGACGTG,0.822,0.439,-0.291,-0.097,-0.966,1.08,0.155,0.415,-0.695,-0.328,0.719,0.748,-0.923,-1.32,0.382,0.0662,-0.459,0.943,-0.66,3.25
CCTACTGGGCCATTCAGAGGCCATTGATCATATG,-0.101,-0.261,-0.0422,-0.326,-0.546,0.543,0.541,0.6,-0.265,0.287,4.1,3.43,-0.542,-0.403,0.212,-0.174,-0.0574,-0.153,-0.498,0.712
CGAGCGAGGGCATGAGTTGATAGCAAATGCCGAT,0.5,0.467,-0.292,0.175,-1.07,0.945,0.571,0.44,-0.503,0.0146,0.598,0.064,-0.548,-1,-0.175,0.544,-0.137,0.536,-0.541,2.03
CCTACTGGGCCACGAAAGGTCATTGCTTCAGTGA,3.92,5.22,5.24,4.45,0.134,4.62,4.49,4.91,2.15,4.17,5.37,5.7,1.88,1.06,3.27,5.56,2.05,5.35,1.56,3.94
TATACAGGGTCAAAGGCCAGAGTGCGAATGTCGA,7.16,6.05,2.6,4.8,2.58,6.08,8.23,7.43,5.95,7.86,2.54,4.9,2.49,2.56,5.37,4.79,1.14,6.61,1.49,4.59
